“And” between values parts separate entries of the source, which are not always exact repeats. Equal entries are not always repeated. Inconclusive results are not listed. The source made the active and inactive calls. The call rests on the fitted dose curve; in most records, active means well fitted curve in the direction sought with a large enough effect; inconclusive means small, poorly fitted or top-dose-only effect, or another doubt; inactive means no such curve, though single readings can be large or run the other way.
Biological target: Lysosomal acid glucosylceramidase (Homo sapiens) (UniProt P04062)
Test: qHTS Assay for Inhibitors and Activators of N370S glucocerebrosidase as a Potential Chaperone Treatment of Gaucher Disease: Primary Screen Confirmation;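 on Potency: enzyme source is Gaucher patient spleen homogenate not purified recombinant protein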
Settings: N370S glucocerebrosidase enzyme activity, fluorogenic substrate; series mostly up to 54 µM
Outline: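 Patient-spleen homogenate carrying N370S GC (27 ug) in pH 5.0 citrate buffer with 0.01% Tween-20, 1 mM 4-methylumbelliferyl-beta-glucoside, 40 min at 37C; fluorescence 365/440 nm after NaOH/glycine stop; AC50 from Hill fits.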
Potency means the concentration at half of the fitted maximal effect.

Chain of Lysosomal acid glucosylceramidase (Homo sapiens) (P04062 whole entry N409S): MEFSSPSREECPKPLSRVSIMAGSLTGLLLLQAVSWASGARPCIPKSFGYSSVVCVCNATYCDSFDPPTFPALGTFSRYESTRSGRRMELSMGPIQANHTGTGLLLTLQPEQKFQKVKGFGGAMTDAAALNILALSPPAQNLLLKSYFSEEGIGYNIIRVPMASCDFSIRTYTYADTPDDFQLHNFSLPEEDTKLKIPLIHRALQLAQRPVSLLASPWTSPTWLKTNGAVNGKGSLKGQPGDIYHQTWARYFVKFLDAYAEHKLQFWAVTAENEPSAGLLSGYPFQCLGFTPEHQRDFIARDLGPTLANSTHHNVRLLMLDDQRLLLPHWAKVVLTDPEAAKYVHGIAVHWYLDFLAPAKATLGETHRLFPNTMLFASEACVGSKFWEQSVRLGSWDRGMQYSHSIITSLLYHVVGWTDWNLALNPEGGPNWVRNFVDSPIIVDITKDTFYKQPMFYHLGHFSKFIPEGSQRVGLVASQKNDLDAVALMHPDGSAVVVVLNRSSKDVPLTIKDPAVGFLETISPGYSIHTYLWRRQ

Potency, active:
S=C(NCCCc1cnc[nH]1)NCCCN(Cc1ccc(Cl)cc1)c1ccc(Br)cn1 1.16 µM
O=S(=O)(c1ccc2c(Cl)cccc2c1)N1CCN(c2nc(-c3cccs3)nc3ccccc23)CC1 2.01 µM
CCOC(=O)c1ccc(S(=O)(=O)N2CCN(c3nc(-c4cccs4)nc4ccccc34)CC2)cc1 0.819 µM
O=S(=O)(Cc1ccccc1)N1CCN(c2nc(-c3cccs3)nc3ccccc23)CC1 2.25 µM
CCC1CN(S(=O)(=O)c2ccc3c(c2)NC(=O)CC(=O)N3)c2cc(Cl)ccc2O1 (centres undefined) 2.91 µM
CC(=O)c1ccccc1S(=O)(=O)N1CCN(c2nc(-c3cccs3)nc3ccccc23)CC1 3.26 µM
CC(C)(C)c1cccc(S(=O)(=O)N2CCN(c3nc(-c4cccs4)nc4ccccc34)CC2)c1 1.63 µM
C#CCOCCOCCOCCNc1nc(N2CCN(C(=O)CCCCCCCCCCNC(=O)[C@H](CO)n3cc(CCCSC)nn3)CC2)nc(N2CCN(C(=O)CCCCCCCCCCNC(=O)[C@H](CCCN=C(N)N)n3cc(C[C@@H](C)CC)nn3)CC2)n1 6.51 µM
CC(C)(C)c1ccc(S(=O)(=O)N2CCN(c3nc(-c4cccs4)nc4ccccc34)CC2)cc1 1.3 µM and 1.46 µM
CCOC(=O)c1ccccc1S(=O)(=O)N1CCN(c2nc(-c3cccs3)nc3ccccc23)CC1 0.366 µM
Cc1ccc(S(=O)(=O)C2CCN(c3nc(-c4cccs4)nc4ccccc34)CC2)cc1 8.19 µM
O=S(=O)(c1cccnc1)N1CCN(c2nc(-c3cccs3)nc3ccccc23)CC1 3.18 µM
CCOc1ccc(N(CC(=O)Nc2ccc(C)cc2)S(=O)(=O)c2c(C)[nH]c(=O)[nH]c2=O)cc1 11.2 µM
Cc1ccc(S(=O)(=O)N2CCN(c3nc(C(N)=O)nc4ccccc34)CC2)cc1 13 µM
O=S(=O)(c1ccccc1C(F)(F)F)N1CCN(c2nc(-c3ccccc3)nc3ccccc23)CC1 2.91 µM
COc1ccccc1S(=O)(=O)N1CCN(c2nc(-c3cccs3)nc3ccccc23)CC1 0.73 µM
O=C(/C=C/c1ccc(O)cc1)c1ccc(O)cc1O 11.2 µM
Cc1cccc(S(=O)(=O)N2CCN(c3nc(-c4cccs4)nc4ccccc34)CC2)c1 2.01 µM
Oc1cccc(Nc2nc(-c3ccccc3Cl)nc3ccccc23)c1 2.06 µM
Cc1cc(C)cc(N(CC(=O)Nc2ccc(C)cc2Cl)S(=O)(=O)c2c(C)[nH]c(=O)[nH]c2=O)c1 1.63 µM
CC(=O)c1cccc(S(=O)(=O)N2CCN(c3nc(-c4cccs4)nc4ccccc34)CC2)c1 2.25 µM
S=C(NCCCc1cnc[nH]1)NCCCN(Cc1ccc(Cl)c(Cl)c1)c1ccc(Br)cn1 650 nM and 579 nM
O=S(=O)(c1ccc(F)cc1)N1CCN(c2nc(-c3ccccc3)nc3ccccc23)CC1 6.51 µM

Potency, inactive:
Cc1ccc(S(=O)(=O)N2CCN(c3nc(-c4cccs4)nc4c3ncn4COC(=O)C(C)(C)C)CC2)cc1
NCCCN(Cc1ccc(Cl)c(Cl)c1)c1ccccn1
Cc1cccn2c(=O)c3cc(C(=O)NCCc4ccccc4)sc3nc12
O=S(=O)(c1ccccc1)N1CCN(c2nc(-c3ccc(F)cc3)nc3cc(Cl)ccc23)CC1
CCN1CCN(c2nc3c(C)cccn3c(=O)c2/C=C(\C#N)C(=O)NCCOC)CC1
COc1ccc(CN(CCCN)c2ccc(Br)cn2)cc1
